Reference: PubChem BioAssay AID2242 (National Center for Advancing Translational Sciences (NCATS), 2010)
Among all 200,000 compounds or so, about 720 (0.36%) were called active. Inconclusive results (about 8%) are left out. Calls follow the shape of the dose curve; as a rule, active = well fitted activation curve with a large enough effect; inconclusive = small, poorly fitted or top-dose-only effect, or effect the other way, or another doubt; inactive = flat fitted curve, though single readings scatter. Some of the results follow.

target: Lysosomal alpha-glucosidase (Homo sapiens) (UniProt P10253); test: qHTS Assay for Activators of Human alpha-Glucosidase as a Potential Chaperone Treatment of Pompe Disease; conditions: purified enzyme, 4-MU-alpha-glucoside fluorescence, 20 min; series mostly up to 76.9 µM; also: nearly all actives have a fitted effect of over 80% in size
Text: NIH Chemical Genomics Center [NCGC] NIH Molecular Libraries Probe Production centers Network [MLPCN] MLPCN Grant: 1R03MH084841-01 Assay Submitter (PI): Wei Zheng NCGC Assay Overview: Alpha-glucosidase is responsible for hydrolysis of terminal, non-reducing 1,4-linked alpha-D-glucose residues with release of alpha-D-glucose. It is a lysosomal hydrolase that is required for the degradation of a small percentage (1-3%) of cellular glycogen in human. Deficiency of this enzyme results in glycogen-storage disease type II (GSDII), also referred to as Pompe disease, an autosomal recessive disorder. Structurally normal glycogen is accumulated in lysosomes and cytoplasm in affected patients, primarily in muscle tissues. Excessive glycogen storage within lysosomes may interrupt normal functioning of other organelles and leads to cellular injury. In turn, this leads to enlargement and dysfunction of the entire organ involved (eg, cardiomyopathy and muscle weakness). It has reported that the improper folding and trafficking of alpha-glucosidase resulting from the genetic mutations may account for a significant number of Pompe patients. […] We optimized this alpha-glucosidase assay in 1536-well plate format for identifying the novel small molecule inhibitors with the structures other than the sugar analogs in order to develop the new pharmacological chaperones, but are also able to detect potential activators. In conjunction with assays against alpha-galactosidase (AID 1467), fluorogenic false positive compounds can be identified.
NCGC Assay Protocol Summary: This is a fluorogenic enzyme assay with 4-methylumbelliferyl-alpha-D-[…] as the substrate and human alpha-glucosidase as the enzyme preparation. Upon the hydrolysis of this fluorogenic substrate, the resulting product, 1. 4-methyllumbelliferone, can be excited at 365 nm and emits at 440 nm which can be detected by a standard fluorescence plate reader. Data were normalized to the controls for basal activity (without enzyme) and 100% activity (with enzyme). In the AC50 values were determined from concentration-response data modeled with the standard Hill equation. Assay buffer: 50 mM citric acid (titrated with potassium phosphate to pH 5.0), 0.005% Tween-20, pH 5.0. (pH 5.0 is an optimal condition for this enzyme assay) 1536-well assay protocol for the human alpha-glucosidase: (1) Add 2 ul/well of enzyme (4 nM final) (2) Add 23 nL compounds in DMSO solution. The final titration was 0.7 nM to 77 uM. (3) Add 1 ul of substrate (400 uM final) (4) Incubate at room temperature for 20 min. (5) Add 2 ul stop solution (1M NaOH and 1M Glycine mixture, pH 10) (6) Detect the assay plate in a ViewLux plate reader (PerkinElmer) with Ex=365 nm and Em=440nm. Keywords: Alpha-glucosidase, Pompe Disease, pharmacological chaperone, chaperone therapy, high throughput screening, alpha-glucosidase inhibitor, MLSMR, MLSCN, NIH Roadmap, qHTS and NCGC
Potency is read from the fitted curve at half-maximal effect.

Potency, active:
CCCc1cc(=O)oc2c(CN3CCN(C)CC3)c(O)c(Cl)cc12 35.5 µM
CCCCn1nc(C(=O)Oc2ccc3c(C)cc(=O)oc3c2)c2ccccc2c1=O 35.5 µM
CCC(C)NC(=O)CCC(=O)Nc1ccc2nc(N3CCOCC3)cc(C)c2c1 (stereo not drawn) 35.5 µM
COC(=O)C1=CN(CC2CCCO2)C=C(C(=O)OC)C1c1ccsc1 (stereo not drawn) 35.5 µM
O=c1oc2c(CN3CCCCC3)c(O)ccc2c2c1CCCC2 35.5 µM
CCCCCOC(=O)c1c(N)n(CCOC)c2nc3ccccc3nc12 35.5 µM
CCOC(=O)CC1C(=O)NCCN1C(=O)c1cc2c(=O)n3cccc(C)c3nc2s1 (stereo not drawn) 31.6 µM
N#Cc1c(N)n(CCNC(=O)c2ccccc2)c2nc3ccccc3nc12 7.94 µM
CCN(CC)Cc1c(O)ccc2c(C)c(CC(=O)OC)c(=O)oc12 35.5 µM
CCOP(=O)(OCC)C(NC(=O)c1cccs1)C(F)(F)F (stereo not drawn) 31.6 µM
Cc1ccc(-n2c(=O)c(C#N)cc3c(=O)n4cccc(C)c4nc32)cc1 10 µM
COCCOC(=O)C1=C(C)NC2=C(C(=O)CC(C)(C)C2)C1c1cccnc1 (stereo not drawn) 35.5 µM
CCCc1cc(NCc2ccccn2)n2c(nc3ccccc32)c1C#N 35.5 µM
CC(=O)Oc1ccc2cc(-c3nc4ccccc4n3C)c(=O)oc2c1 35.5 µM
Cc1cc(=O)n2cccc(O)c2n1 25.1 µM
COC(=O)C1=CN(Cc2cccs2)C=C(C(=O)OC)C1c1ccc(OC)cc1OC 35.5 µM
COCCn1c(=O)[nH]c2cc(C(=O)NC(C)C)ccc2c1=O 35.5 µM
Cc1ccc2nc3c(cc(C#N)c(=O)n3CC3CCCO3)c(=O)n2c1 (stereo not drawn) 3.98 µM
C=CCNc1oc(-c2cccc3ccccc23)nc1C#N 31.6 µM
COc1ccc(-c2n[nH]c(C(F)(F)F)c2-c2cc3ccccc3o2)c(O)c1 35.5 µM
COc1ccc2cc3cc(C(=O)NCc4ccco4)oc3nc2c1 31.6 µM
CN(C(=O)NC(=O)C1=C(N2CCOCC2)/C(=C/c2ccccc2)CC1)S(C)(=O)=O 39.8 µM
COc1cccc(C(=O)Nc2cc(-c3cn4cccnc4n3)ccc2C)c1 35.5 µM
CCOC(=O)c1c(N)n(C2CC(C)(C)NC(C)(C)C2)c2nc3ccccc3nc12 31.6 µM
CCOC(=O)c1sc2c(c1C)C(c1cccs1)C1=C(CCCC1=O)N2 (stereo not drawn) 25.1 µM
COCCn1c(N)c(C#N)c2nc3ccccc3nc21 35.5 µM
CCCC(=O)Oc1ccc2c(C)cc(=O)oc2c1 35.5 µM
CCCCCn1c(=O)[nH]c2cc(C(=O)O)ccc2c1=O 35.5 µM
